In the assay the test system is MDA-MB-468 breast. As to the kind of experiment: NCI-60 one-dose screen, 48 h (100 = growth as untreated, 0 = no growth, -100 = all killed). Conditions: 10 µM unless noted.

This is part of a sample that, as a whole, favours compounds with a hit. Of some 83,000 tested, about 20% had one in any assay.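 For each line, cells grew in 96-well plates with the test compound present at a single concentration for 48 hours.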 Unmarked numbers belong to inactive results. The source made the active and inactive calls. Rule for the calls: active = growth percent below 10; inactive = the rest.

For the molecule `CCCCCCCCCCCCCCCC(=O)OC[C@@]1(O)C[C@@]23CC[C@@H]4C(C)(C)CCC[C@@]4(C)[C@@H]2CC[C@H]1C3`, the growth was 103%.

On to `COc1ccc2c(c1)C(=O)/C(=C/c1cccnc1)CC2`, for which the growth was 100%. For `C[C@H](CCCC(=O)NCC#CCN1CCN(C)CC1)[C@H]1CC[C@H]2[C@@H]3CC[C@@H]4CC(=O)CC[C@]4(C)[C@H]3CC[C@]12C`, the growth was 91%. In the case of `Cc1ccc(NCCNCC(C)(C)O)c2c(=O)c3ccc(Cl)cc3sc12`, the growth is -28.9% (active). For `Clc1ccc(Sc2nc(NC3CC3)nc(Sc3ccc(Cl)cc3)n2)cc1`, the growth is 91.2%. Next, `O=S(=O)(O)c1ccc(Cl)cc1`: 105%. In the case of `COC(C(=O)[C@@H](O)[C@@H](C)O)[C@@H]1Cc2cc3cc(O[C@H]4C[C@@H](O[C@H]5C[C@@H](O)[C@H](O)C(C)O5)[C@H](O)C(C)O4)cc(O)c3c(O)c2C(=O)[C@H]1O[C@H]1C[C@@H](O[C@H]2C[C@@H](O[C@H]3C[C@@H](OC)[C@H](O)C(C)O3)[C@@H](O)C(C)O2)[C@H](O)C(C)O1` (stereo partly specified), the growth was 59.3%. Take `COc1ccc(-n2nc(C)c3c(Nc4ccc(NC(=O)Nc5cc(C(F)(F)F)ccc5F)cc4)ncnc32)cc1`: the growth is 29.6%. Regarding `NC1(CO)COC(c2ccccc2)OC1` (stereo unspecified), the growth is 99.7%. Turning to `Cc1cc2c(C(C)C)c(O)c(O)c(C=NCCCCC(=O)O)c2c(O)c1-c1c(C)cc2c(C(C)C)c(O)c(O)c(C=NCCCCC(=O)O)c2c1O`, the growth was 35.4%. On to `CCCCCCNC(=O)Oc1ccc(/C(=C(\C)c2ccc(OC)cc2)c2ccc(OCCN3CCCCC3)cc2)cc1`, for which the growth is 75.6%.
